# Results reported in PubChem BioAssay (NCATS).
# Records with an inconclusive call do not appear. Unmarked numbers belong to inactive results. Active and inactive are the calls of the source. The call rests on the fitted dose curve; in most records, active means well fitted cell-killing curve with a large enough effect; inconclusive means small, poorly fitted or top-dose-only effect; inactive means flat fitted curve, though single readings scatter.
# Assay: Cell Viability - Mesenchymal (AID 546);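 further: cells exposed to compound for 40 hours before reading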;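 on activity change, negative = cytotoxicity: 0% = DMSO only and -100% = 100 µM tamoxifen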
# Conditions: mesenchymal cells viability, qHTS; series mostly up to 91.7 µM; activity change, negative = cytotoxicity: at the top concentration
# From the text: NIH Chemical Genomics Center [NCGC]
# NIH Molecular Libraries Screening Centers Network [MLSCN]
# National Institutes of Environmental Health Sciences [NIEHS]
# National Toxicology Program [NTP]
# We have developed a 1536-well cell-based assay for quantitative high throughput screening (qHTS) against a number of cell lines to determine in vitro cytotoxicity of small molecules. This particular assay uses the kidney mesenchymal cell line which is derived from normal human renal glomeruli.
# NCGC Assay Protocol Summary:
# The CellTiter-Glo luminescent cell viability assay (Promega) is a homogeneous method to measure the number of viable cells in culture. The end point readout of this assay is based on quantitation of intracellular ATP, an indicator of metabolic activity, using the luciferase reaction. Luciferase catalyzes the oxidation of beetle Luciferin to oxyluciferin and light in the presence of ATP. The luminescent signal is proportional to amount of ATP present.
# Using the CellTiter-Glo luminescent cell viability assay, the amount of cellular ATP was measured in the kidney mesenchymal cell line with complete culture medium following compound treatment for 40 hours. The assay was performed in opaque white Kalypsys 1536-well plates. In the screen, tamoxifen and doxorubicin were used as positive controls. Library compounds were measured for their ability to cause acute toxicity in the cell line, as reflected by a decrease in intracellular ATP levels, in a concentration-dependent manner. […] AC50 values were determined from concentration-response data modeled with the standard Hill equation.
# qHTS protocol for CellTiter Glo kidney mesenchymal cells cellular assay
# [Step] [Parameter] [Value] [Description]
# 1. Reagent; 5 uL; 1000 kidney mesenchymal cells/well
# 2. Time; 5 hr; 37 °C incubation
# 4. Controls; 23 nL; Tamoxifen 0.34 uM to 100 uM & Doxorubicin 0.02 nM to 100 uM
# 5. Time; 40 hr; 37 °C incubation
# 6. Reagent; 5 uL; CellTiter Glo reagent
# 7. Time; 20 min; Room Temperature
# 8. Detection; Luminescence; Viewlux plate reader
# Keywords: cell viability, cytotoxicity, Kidney mesenchymal cell line, luminescence, NTPHTS, NTPHTS_NCGC, NIEHS, EPA, DSSTox, MLSMR, MLSCN, NIH Roadmap, qHTS, NCGC
# Potency means the concentration at half of the fitted maximal effect.
SMILES,"activity change, negative = cytotoxicity [%]",Potency
c1ccc(Nc2ccc(Nc3ccccc3)cc2)cc1,-23.7,–
Oc1cc(Cl)c(Cl)c(Cl)c1,-19.8,–
CC(C)(C)OOC(=O)c1ccccc1,-1.38,–
ClC=CCl,-7.21,–
CN(C)N=O,6.35,–
CCOP(=O)(OCC)OCC,1.39,–
Nc1cccc2ccccc12,0.497,–
CC(C)OS(C)(=O)=O,-2.37,–
Clc1cccc2ccccc12,4.36,–
COP(=S)(OC)SCn1nnc2ccccc2c1=O,-12,–
[N-]=[N+]=[N-],-8.79,–
CCOP(=S)(OCC)Oc1nc(Cl)c(Cl)cc1Cl,4.23,–
CC(C)(COCC1CO1)COCC1CO1 (stereo not given),1.29,–
Nc1ccc(-c2ccc(N)c(Cl)c2)cc1Cl,–,31.6 µM (active)
Oc1c(Cl)c(Cl)cc(Cl)c1Cl,-5.47,–
NNC(N)=S,5.98,–
CC(C)CON=O,14.4,–
Nc1c(Br)cc([N+](=O)[O-])cc1[N+](=O)[O-],-1.28,–
Cc1coc2c1CCC(C)C2 (stereo not given),3.5,–
C=C(Cl)CSC(=S)N(CC)CC,5.63,–

SMILES,"activity change, negative = cytotoxicity [%]",Potency
CCCCCCCCCCCOC(=O)c1ccccc1C(=O)OCCCCCCCCCCC,-17.5,–
CN=C=O,-4.6,–
CCCBr,3.75,–
c1ccoc1,2.4,–
CCCCCC[N+](=O)[O-],4.38,–
Oc1cc(Cl)cc(Cl)c1,11,–
ClCCBr,0.626,–
S=c1[nH]c2ccccc2[nH]1,-4.59,–
CC(C)[N+](=O)[O-],8.73,–
Clc1ccc(C(Cl)(Cl)Cl)c(Cl)c1,-1.62,–
Nc1ccc2ccccc2c1,-10.3,–
O=S(=O)(Cl)c1ccccc1,-2.07,–
OCCCCO,-0.0483,–
CCC(Cl)[N+](=O)[O-] (stereo not given),11.2,–
C=CCc1cc(OC)c2c(c1)OCO2,9.17,–
Cl/C=C/Cl,-11.3,–
CC(C)[C@]12CC(=O)[C@H](C)[C@H]1C2,1.63,–
Cc1cccc(N)c1C,0.912,–
CCCC[N+](=O)[O-],8.58,–
ClCC(Br)CBr (stereo not given),10.6,–
